# Only some compounds are listed: those with a hit (about 7.3% of all), similar ones and a draw of the others.
# SMN2 splice up = increases expression of the SMN2 splice variant; hit rate 2.8% among 210,000; HEK293 SMN2-luciferase splicing reporter, luminescence, 30-36 h; AID 1458; Potency, µM (series often up to 46.1 µM), for the others: top-dose activity change, positive = activation, usual class: activators; further: % of control where 0% means no effect; nearly all actives have a fitted effect of over 55% in size
#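 HEK293 cells carry an SMN2 minigene-luciferase reporter in which exon 7 inclusion puts luciferase in frame. Cells were seeded at 2000 cells/well, attached for 10-12 hours, then exposed to compounds for 30-36 hours at 37C before ONE-Glo luminescence.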
# NPC1 promoter act = activators of NPC1 promoter; Huh7 NPC1 promoter luciferase reporter, 24 h; Potency, µM (titrated, usually from 9.22 µM), for inactives: at the highest dose activation, actives largely listed as activators; hit rate 2.4% among 320,000; AID 485313; further: % of control where 0% means no effect; nearly all actives have a fitted effect of over 60% in size
#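 Huh7 reporter cells (NPC1 promoter driving luciferase) are dosed with compound for 24 h at 37 °C, 5% CO2; luciferase detection reagent is then added and luminescence measured after 10 min at ambient temperature.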
# Luc counter = Kinase-Glo luciferase inhibition (counter-screen); hit rate 0.28% among 200,000; AID 1379; Q27757; Potency, µM (series often up to 38.3 µM), inactives show top-dose activity change, negative = inhibition, usual class: inhibitors; Kinase-Glo luciferase, ATP luminescence, 8 min; further: on the % scale 0 is the no-effect control and ±100 the full control effect; nearly all actives have a fitted effect of over 60% in size
#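 Recombinant Kinase-Glo luciferase, 10 uM ATP (linear range), luciferin; imidazole pH 7.2 / KCl / MgCl2 / Tween / BSA buffer; 8 min RT; luminescence.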
# FLuc modulator = inhibits or activates purified firefly luciferase, miR-21 counter-screen; purified FLuc, Km substrates, luminescence inhibition; Potency, µM (doses to about 57.5 µM), without a hit: at the highest dose activity change, negative = inhibition, actives largely listed as inhibitors; hit rate 6.9% among 360,000; AID 588342;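 further: plate controls were vehicle for no effect and reference inhibitor for full effect; nearly all actives have a fitted effect of over 55% in size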
# Target sequence (P08659 whole entry, looked up): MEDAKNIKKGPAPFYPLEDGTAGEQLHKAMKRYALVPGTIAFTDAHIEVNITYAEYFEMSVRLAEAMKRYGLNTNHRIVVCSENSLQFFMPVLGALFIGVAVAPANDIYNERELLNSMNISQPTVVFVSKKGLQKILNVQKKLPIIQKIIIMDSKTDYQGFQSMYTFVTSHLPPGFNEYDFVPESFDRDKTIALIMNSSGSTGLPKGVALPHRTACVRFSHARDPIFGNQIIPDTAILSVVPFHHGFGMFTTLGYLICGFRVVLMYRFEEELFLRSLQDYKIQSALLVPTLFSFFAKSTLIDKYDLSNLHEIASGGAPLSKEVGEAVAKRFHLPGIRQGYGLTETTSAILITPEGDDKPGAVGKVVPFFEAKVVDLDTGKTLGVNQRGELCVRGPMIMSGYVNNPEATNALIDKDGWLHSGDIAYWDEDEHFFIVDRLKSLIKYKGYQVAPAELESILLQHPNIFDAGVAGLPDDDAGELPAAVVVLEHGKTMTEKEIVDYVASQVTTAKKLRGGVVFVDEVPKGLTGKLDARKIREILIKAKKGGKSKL
#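 Purified P. pyralis luciferase (10nM final) with 10uM D-luciferin and 10uM ATP (Km levels) in 50mM Tris acetate pH 7.5, 10mM Mg acetate, 0.01% Tween-20, 0.05% BSA; qHTS 6-point titration, ~60 µM downward; luminescence read.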
# ELG1 genotox = genotoxicity induction in ELG1-luciferase HEK293T cells. HEK293T ELG1-luciferase reporter, luminescence, 16 h. Potency, µM (doses to about 46 µM), for inactives: at the highest dose activity change, positive = activation, actives largely listed as activators. hit rate 1.3% among 330,000; further: % of control where 0% means no effect; nearly all actives have a fitted effect of over 60% in size
#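 Genotoxicity was scored as increased ELG1-luciferase reporter signal, measured by ONE-Glo luminescence (30 min, room temperature). Compound or vehicle exposure of the HEK293T reporter cells lasted 16 hr at 37°C.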
# Rab9 prom act = activators of Rab9 promoter; Huh7 Rab9 promoter-luciferase reporter, luminescence, 24 h; Potency, µM (series often up to 9.22 µM), for inactives: at the highest dose activation, negative = inhibition, usual class: activators; hit rate 2.8% among 320,000; further: % of control where 0% means no effect; nearly all actives have a fitted effect of over 60% in size
#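 Luciferase signal after 10 min detection reagent at ambient indicates Rab9 promoter upregulation; stably transfected Huh7 cells were treated 24 h with compound in DMSO at 37 °C, 5% CO2.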
# * marks the source's active call; other numbers are inactive results; ? = inconclusive; / = not tested or not shown; [ ] = remark or other dose. The call rests on the fitted dose curve; in most records, active means well fitted curve in the direction sought with a large enough effect; inconclusive means small, poorly fitted or top-dose-only effect, or another doubt; inactive means no such curve, though single readings can be large; an effect the other way counts as inactive or inconclusive. Potency means the concentration at half of the fitted maximal effect.
SMILES,SMN2 splice up,NPC1 promoter act,Luc counter,FLuc modulator,ELG1 genotox,Rab9 prom act
COc1ccc(NC(=O)/C=C/c2ccco2)cn1,13µM*,3.2µM*,-9%,21µM*,?,4µM*
Cc1ccc(/C=C2/NC(=O)N(c3ccccc3)C2=O)o1,-4%,26%,-3%,?,?,?
c1ccc(Cc2nc(-c3ccccn3)no2)cc1,25µM*,?,-24%,24µM*,?,2.8µM*
Cc1ccc(CNC(=O)c2c(-c3cccc(Br)c3)noc2C)o1,/,/,/,-4%,/,/
O=C(NCc1ccco1)c1nc2ccccc2s1,?,3%,-3%,?,?,19%
CC[N+](CC)(CCNC(=O)C(=O)NCC[N+](CC)(CC)Cc1ccccc1Cl)Cc1ccccc1Cl,-8%,/,3%,/,/,/
O=CN/C=C/c1cc(F)cc(F)c1F,-1%,/,0%,/,/,/
CSc1cccc(NC(=O)COc2ccccc2C)c1,16%,-1%,-1%,15µM*,5%,3%
CCOCCCNC(=O)C(c1ccccc1)N(Cc1cccs1)C(=O)c1ccc(NC(C)=O)cc1 (stereo not drawn),4%,/,/,1%,/,/
C(=N\Nc1nc2ccccc2[nH]1)/c1cccc2cccnc12,/,26%,/,0.43µM*,?,-15%
COc1ccc(-n2nc3c(N4CCCC(C(=O)NCc5ccc(C)cc5)C4)nnc(C)c3c2C)cc1 (stereo not drawn),/,/,/,-9%,/,/
O=[N+]([O-])c1cccc(-c2ccc(SCc3ccccn3)nn2)c1,?,?,0%,27µM*,?,4µM*
COc1cccc(-c2noc(-c3ccc(Br)o3)n2)c1,22µM*,2.5µM*,-12%,3µM*,?,1.4µM*
Cc1cc(Cl)ccc1NC(=O)CCS(=O)(=O)c1ccc2c(c1)CC(C)N2C(=O)C1CC1 (stereo not drawn),/,/,/,-1%,/,/
O=C(CN1C(=O)S/C(=C\c2cccs2)C1=O)Nc1ccc(O)c(C(=O)O)c1,/,-6%,/,?,2%,-13%
CC1CC(C)CN(c2ncnc3c2cnn3-c2ccc(Cl)cc2)C1 (stereo not drawn),-81%,2µM*,1%,2.1µM*,?,0.71µM*
O=C(OCC(=O)C12CC3CC(CC(C3)C1)C2)c1ccc(O)cc1O,/,6%,/,19µM*,23µM*,18%
O=C(Nc1ccccc1)Nc1ccc2snnc2c1,11µM*,?,-3%,11µM*,-2%,?
O=C(O)c1c(-c2ccccc2)oc2ccc(OCc3ccc(Cl)c(Cl)c3)cc12,16%,/,/,15µM*,/,/
COC(=O)c1c(SC)nc2ccccc2c1OCc1ccccc1C,/,/,/,-2%,/,/
Fc1ccc(-c2csc(=Nc3cccc(C(F)(F)F)c3)n2Cc2ccc3c(c2)OCO3)cc1,-45%,/,/,-1%,/,/
Cc1ccc(CNC(=O)C(=O)Nc2c3c(nn2-c2ccc(F)cc2)CSC3)cc1,/,/,/,-3%,/,/
CN(C)CC#Cc1cncc(C(=O)NNC(=O)Nc2ccc(Cl)cc2)c1,/,4%,/,24µM*,0%,2%
COc1ccc(C(=O)Cc2cc3cccc(OC)c3oc2=O)cc1,/,28%,/,?,13%,-5%[1.84 µM]
Clc1ccc(-n2nnc(-c3cccnc3)n2)cc1Cl,/,4µM*,/,?,?,3.2µM*
Clc1ccc(-c2nc3ccccc3nc2-c2ccccc2)cc1,-30%,-2%,-2%,-1%,-6%,1%
O=C(CN1C(=O)S/C(=C\c2cccs2)C1=O)Nc1ccc(C(=O)O)c(O)c1,/,1%,/,24µM*,-1%,8%
COc1ccc(S(=O)(=O)N2CCCc3ccccc32)cc1OC,/,-2%,/,19µM*,?,-6%
O=c1oc(-c2ccccc2NS(=O)(=O)c2ccc(F)cc2)nc2ccccc12,/,-2%,/,1%,-3%,-1%
COc1cc(/C=N\NC(=O)c2sc(N)nc2C)cc(OC)c1OC,10%,0%,2%,15µM*,7%,12%
